Source: PubChem BioAssay AID651871 (Sanford-Burnham Center for Chemical Genomics, 2012)
Several values for one entry are separate records, joined by “and”; a condition that tells them apart may be missing. Identical values can stand only once.

Test system: H9c2
Assay: cardiomyocyte survival under oxidative or metabolic stress – cell-based, panel, H9c2 and HL-1, ATP luminescence, set 2, SAR follow-up (AID 651871);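 further: cells exposed to stressor for 2 h before ATP readout; reference of the scale not given here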
Conditions: H9c2/HL-1 cardiomyocytes, 2-deoxyglucose stress, with 2-deoxyglucose, run 4, at 79 µM (top of the series)

Q: For `COc1ccc2c(c1OC)C(=O)N1c3ccccc3C(=O)N(Cc3cccc(Cl)c3Cl)C21` (stereo not drawn), which activity (protection/inhibition) is on record?
A: 57.7% and -8.42%

Q: `COc1ccc2nc(-c3cc(OC)c(OC)c(OC)c3)cc(C(=O)NCC(=O)Nc3ccc(C(C)=O)cc3)c2c1` was tested. Which activity (protection/inhibition) did it give?
A: 80.7%

Q: `CCOC(=O)c1cccc(NC(=O)CNC(=O)c2cc(-c3cc(OC)c(OC)c(OC)c3)nc3ccccc23)c1` was tested. Which activity (protection/inhibition) did it give?
A: 87.2%
